# Experimental data from PubChem BioAssay (Tox21).
# Records with an inconclusive call do not appear. The source made the active and inactive calls. Calls follow the shape of the dose curve; as a rule, active = well fitted cell-killing curve with a large enough effect in the repeat runs; inconclusive = weak or mixed curves; inactive = no such curve, though single readings can be large or run the other way.
# Assay: qHTS assay to identify small molecule antagonists of the androgen receptor (AR) signaling pathway - cell viability counter screen (AID 743033; also: nearly all actives have a fitted effect of over 45% in size)
# Details: AR-bla HEK293 viability, CellTiter-Glo luminescence, 16 h; series mostly up to 58.5 µM; activity change, negative = cytotoxicity: at the top concentration
# Source text: National Center for Advancing Translational Sciences [NCATS]
# NIH Chemical Genomics Center [NCGC]
# U.S. Environmental Protection Agency [EPA]
# National Institutes of Environmental Health Sciences [NIEHS]
# National Toxicology Program [NTP]
# U.S. Food and Drug Administration [FDA]
# Androgen receptor (AR), a nuclear hormone receptor, plays a critical role in AR-dependent prostate cancer and other androgen related diseases. Endocrine disrupting chemicals (EDCs) and their interactions with steroid hormone receptors like AR may cause disruption of normal endocrine function as well as interfere with metabolic homeostasis, reproduction, developmental and behavioral functions. To identify the compounds that inhibit AR signaling, GeneBLAzer AR-UAS-bla-GripTite cell line (Invitrogen, Carlsbad, CA, USA) containing a beta-lactamase reporter gene under control of an Upstream Activator Sequence (UAS) stably integrated into HEK293 cells was used to screen the Tox21 10K compound library. The cytotoxicity of the Tox21 compound library against the AR-bla cell line was tested in parallel by measuring the cell viability using CellTiter-Glo assay in the same wells.
# Tox21 Assay Protocol Summary:
# AR-bla cells were dispensed at 2,000 cells/5 uL of assay medium per well into black wall/clear-bottom 1536-well plates using a Multidrop Combi (ThermoFisher Scientific, Waltham, MA) dispenser. After the assay plates were incubated at a 37C and 5% CO2 for 4 hr, 23 nL of compounds dissolved in DMSO, positive controls or DMSO only was transferred to the assay plate by a Pintool station (Kalypsys, San Diego, CA), followed by addition of 1 uL of agonist (R1881) in culture medium using a Bioraptr Flying Reagent Dispenser (FRD) workstation (Beckman Coulter, Indianapolis, IN, USA). The plates were incubated at a 37C and 5% CO2 for 16 h. After 1 uL of LiveBLAzerTM B/G FRET substrate was added using a Bioraptr FRD, the plates were incubated at room temperature for 2 h and fluorescence intensity was measured by an Envision plate reader (PerkinElmer, Shelton, CT). For cell viability readout that measures cytotoxicity, 4 ul/well of CellTiter-Glo reagent was added into the assay plates using a Bioraptr FRD. After 30 min incubation at room temperature, the luminescence intensity in the plates was measured using a ViewLux (PerkinElmer) plate reader.
# % is scaled to controls: 0 for no effect and ±100 for the full control effect.
row,Compound,"activity change, negative = cytotoxicity"
1,NC(=O)O,1% (inactive)
2,O=[N+]([O-])c1cccc(O)c1,2.79% [at 78.9 µM] (inactive)
3,COC(=O)c1ccccc1S(=O)(=O)NC(=O)Nc1nc(C)cc(C)n1,5.89% (inactive)
4,CC(CC(C#N)(c1ccccc1)c1ccccc1)N(C)C (stereo not given),6.34% (inactive)
5,Cc1cc(C)c(C(=O)P(=O)(C(=O)c2c(C)cc(C)cc2C)c2ccccc2)c(C)c1,0% (inactive)
6,CCN(CC)C(C)C(=O)c1ccccc1 (stereo not given),18.8% (inactive)
7,OCCSCSCCO,8.17% (inactive)
8,CCCSC(=O)Cl,-4.5% [at 78.9 µM] (inactive)
9,CCCSP(=S)(OCC)Oc1ccc(Cl)cc1Cl (stereo not given),-19.2% (inactive)
10,N#CCBr,3.75% [at 78.9 µM] (inactive)
11,O=C(CCN1CC1)OCC(CO)(COC(=O)CCN1CC1)COC(=O)CCN1CC1,5.74% (inactive)
12,O=C(N[C@H]1CN2CCC1CC2)c1cc2ccoc2cn1,0.995% (inactive)
13,CCC(C)(C)c1cc(-n2nc3ccccc3n2)c(O)c(C(C)(C)CC)c1,1.07% [at 78.9 µM] (inactive)
14,COC(=O)C(C)Oc1ccc(Oc2ccc(Cl)cc2Cl)cc1 (stereo not given),-1.35% (inactive)
15,COC(C)(C)C,-12.7% (inactive)
16,CCCCCCBr,-1.34% [at 78.9 µM] (inactive)
17,COc1cc(OC)nc(NC(=O)NS(=O)(=O)c2ncccc2C(=O)N(C)C)n1,4.04% (inactive)
18,CCOP(=O)(N=C1SCCS1)OCC,0.891% (inactive)
19,CC1(C)COP(Oc2ccccc2)OC1,13% (inactive)
20,O=C1OC(=O)C2C1C1(Cl)C(Cl)=C(Cl)C2(Cl)C1(Cl)Cl (stereo not given),0.745% [at 78.9 µM] (inactive)

row,Compound,"activity change, negative = cytotoxicity"
1,N#CCNCC#N,0.42% (inactive)
2,CS(=O)(=O)c1cc(C(F)(F)F)ccc1C(=O)c1cnoc1C1CC1,-6.93% (inactive)
3,NC(=O)c1cc([N+](=O)[O-])cc([N+](=O)[O-])c1,-32.4% (inactive)
4,CCC(Cl)[N+](=O)[O-] (stereo not given),4.59% [at 78.9 µM] (inactive)
5,N#Cc1ccncc1,8.12% [at 78.9 µM] (inactive)
6,ClC(Br)Br,3.48% (inactive)
7,CC1(C)CON(Cc2ccccc2Cl)C1=O,-12.3% (inactive)
8,[Cl][Sn]([Cl])([Cl])[Cl],3.46% [at 78.9 µM] (inactive)
9,CNC(=O)Oc1cccc(C(C)C)c1,6.28% (inactive)
10,CC(=O)CCc1ccc2c(c1)OCO2,3.2% (inactive)
11,NC1=NC(=O)C(c2ccccc2)O1 (stereo not given),0.864% (inactive)
12,COP(N)(=S)Oc1ccccc1C(=O)OC(C)C (stereo not given),1.2% (inactive)
13,CN1CCN(C(=O)O[C@H]2c3nccnc3C(=O)N2c2ccc(Cl)cn2)CC1,-0.312% (inactive)
14,c1cc2c(c(N3CCNCC3)c1)OCCO2,2.09% (inactive)
15,CC(=O)[C@H]1CC[C@H]2[C@@H]3CC[C@H]4C[C@H](O)CC[C@]4(C)[C@H]3C(=O)C[C@]12C,-13.3% (inactive)
16,COc1cc(C[C@@H](C)N)c(OC)cc1C,-9.92% [at 78.9 µM] (inactive)
17,Nc1c(Br)cc([N+](=O)[O-])cc1[N+](=O)[O-],-10.2% [at 78.9 µM] (inactive)
18,O=c1oc2ccccc2c(O)c1C1CCCc2ccccc21 (stereo not given),-9.34% (inactive)
19,CC1=NNC(=O)N(/N=C/c2cccnc2)C1,-1.24% (inactive)
20,CNCC(=O)c1ccc(O)c(O)c1,0.238% (inactive)
